Reference: PubChem BioAssay (NCATS)
Results filed as inconclusive are left out. Calls of active or inactive are those of the source. Calls come from the whole dose curve; as a rule, active = well fitted curve in the direction sought with a large enough effect; inconclusive = small, poorly fitted or top-dose-only effect, or another doubt; inactive = no such curve, though single readings can be large; an effect the other way counts as inactive or inconclusive.

Assays:
NIH3T3 = assay: qHTS assay to identify novel small-molecules to repurpose for Merkel cell carcinoma treatment (AID 1296009); conditions: MCC and control cell lines, CellTiter-Glo viability, 72 h; at 44.8 µM (top of the series) unless noted; note: nearly all actives have a fitted effect of over 60% in size
Outline: (§1)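 72 hr, 37 degree celsius; NPC 8-pt / MIPE 11-pt dose response; compound pinned in DMSO; CellTiter-Glo, 10 min RT, luminescence; normalized to no-cell and DMSO controls.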

C33A = assay: Primary qHTS to identify gynecologic anti-cancer compounds using libraries of approved drugs and bioactive compounds (AID 1345084); conditions: Gynecologic cancer cell panel viability, ATPlite luminescence, 48 h; series mostly up to 57.5 µM; note: nearly all actives have a fitted effect of over 55% in size
Outline: (§2)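 Five-point cytotoxicity, 48 h drug exposure at 37 C, 5% CO2, on cells seeded 16 h beforehand. ATP content read by ATPlite luminescence.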

CAOV3 = assay: as above; conditions: Gynecologic cancer cell panel viability, ATPlite luminescence, 48 h; series mostly up to 57.5 µM
Outline: as §2

CASKI = assay: as above; conditions: Gynecologic cancer cell panel viability, ATPlite luminescence, 48 h; series mostly up to 57.5 µM
Outline: as §2

MCC-13 = assay: qHTS assay to identify novel small-molecules to repurpose for Merkel cell carcinoma treatment (AID 1296009); conditions: MCC and control cell lines, CellTiter-Glo viability, 72 h; series mostly up to 46 µM; note: nearly all actives have a fitted effect of over 60% in size
Outline: as §1

MCC-26 = assay: as above; conditions: MCC and control cell lines, CellTiter-Glo viability, 72 h; series mostly up to 46 µM
Outline: as §1

MKL-1 = assay: as above; conditions: MCC and control cell lines, CellTiter-Glo viability, 72 h; series mostly up to 46 µM
Outline: as §1

MKL-2 = assay: as above; conditions: MCC and control cell lines, CellTiter-Glo viability, 72 h; series mostly up to 46 µM
Outline: as §1

UISO = assay: as above; conditions: MCC and control cell lines, CellTiter-Glo viability, 72 h; series mostly up to 46 µM
Outline: as §1

WaGa = assay: as above; conditions: MCC and control cell lines, CellTiter-Glo viability, 72 h; series mostly up to 46 µM
Outline: as §1

Measured: Potency

CC(=O)N(O)CCCCCN1C(=O)CCC1=O
inactive: NIH3T3 | C33A | CAOV3 | CASKI

C=C1C[C@@]23CC[C@@H]4[C@](C)(C(=O)O)CCC[C@@]4(C)C2=CC[C@H]1C3
inactive: NIH3T3 | C33A | CAOV3 | CASKI

COC1=CC(=O)O[C@@H](/C=C/c2ccccc2)[C@@H]1O
inactive: NIH3T3 | C33A | CAOV3 | CASKI

CC(/C=C/C1(O)C(C)CC(O)CC1(C)C)OC1OC(CO)C(O)C(O)C1O (centres undefined)
inactive: NIH3T3 | C33A | CAOV3 | CASKI

CC1=C2C3OC(=O)C(C)C3(O)CCC2(C)CCC1=O (centres undefined)
inactive: NIH3T3 | C33A | CAOV3 | CASKI

CC(C)(C)c1cc(CN2CCN(CC(O)c3ccc(Cl)cc3)CC2)cc(C(C)(C)C)c1O (centres undefined)
inactive: NIH3T3 | C33A | CAOV3

CC(=O)NCCCCn1c2c(c3ccccc31)C(=O)NCC2
inactive: NIH3T3 | C33A | CAOV3 | CASKI

COC(=O)c1cc(CN2CCN(C(=N)N)CC2)cc(C(=O)N2CCN(C(=O)c3ccc(C(=N)N)cc3)CC2)c1
inactive: NIH3T3 | C33A | CAOV3 | CASKI

CCC[C@@H]1C[C@@H](C(=O)N[C@@H]([C@H]2O[C@H](SC)[C@H](O)[C@@H](O)[C@@H]2O)[C@@H](C)O)N(C)C1
inactive: NIH3T3 | C33A | CAOV3 | CASKI

CC(=O)OC(C)OC(=O)C(C)c1ccc(-c2ccccc2)c(F)c1 (centres undefined)
inactive: all assays above

COc1ccc(C(O[C@@H]2O[C@H](CO)[C@@H](O)[C@H](O)[C@H]2O)C(CO)Oc2ccc(/C=C/CO)cc2OC)cc1O (some centres undefined)
inactive: NIH3T3 inactive [at 17.4 µM] | C33A | CAOV3 | CASKI

CC(C)NC[C@H](O)COc1ccc(CCOCC2CC2)cc1
inactive: NIH3T3 | C33A | CAOV3 | CASKI

CN1C(=O)N[C@@H](Cc2c[nH]c3c(Cl)cccc23)C1=O
inactive: NIH3T3 | C33A | CAOV3 | CASKI

O=C(O)c1cnn(-c2nc3cc(OC(F)(F)F)c(Cl)cc3[nH]2)c1
inactive: NIH3T3 | C33A | CAOV3

C=C1CC[C@H]2[C@@](C)(CCC(O)[C@@]2(C)CO)[C@@H]1C/C=C(/C(=O)O)C(O)CO (some centres undefined)
inactive: NIH3T3 | C33A | CAOV3

CCCn1cnc2c(NCc3ccccc3)nc(N[C@H](CC)CO)nc21
inactive: NIH3T3 | C33A | CAOV3 | CASKI

CC1C(=O)CC2C3C(O)CC(C(=O)O)C12CC3(C)C (centres undefined)
inactive: NIH3T3 | C33A | CAOV3 | CASKI

Cn1c(=O)cc(N2CCCC(N)C2)n(Cc2ccccc2C#N)c1=O (centres undefined)
inactive: NIH3T3 | C33A | CAOV3 | CASKI

CC1(C)CCC(C)(C)c2cc([C@@H](O)C(=O)Nc3ccc(C(=O)O)cc3F)ccc21
inactive: NIH3T3 | C33A | CAOV3 | CASKI

C=C1CCC2C(C)(C)CC(=O)CC2(C)C1CCC(C)CCOC(C)=O (centres undefined)
inactive: NIH3T3 | C33A | CAOV3 | CASKI

O=C(O)c1ccc(CCCc2ccc(OCCc3ccc(F)cc3)cc2)o1
inactive: NIH3T3 | C33A | CAOV3 | CASKI

CC1(C)CC(=O)N(CCCCN2CCN(c3ncccn3)CC2)C(=O)C1
inactive: NIH3T3 | C33A | CAOV3 | CASKI

CO[C@@]12CC3[C@@H]([C@@H](O)[C@@H](OC(C)=O)C4[C@](C)(COC(C)=O)CCC[C@]34C)[C@@H](C)C1=CC(=O)O2 (some centres undefined)
inactive: NIH3T3 inactive [at 17.4 µM] | C33A | CAOV3 | CASKI

COc1cc([C@H]2OC[C@@H]3[C@@H](c4ccc(O[C@@H]5O[C@H](CO)[C@@H](O)[C@H](O)[C@H]5O)c(OC)c4)OC[C@]23O)ccc1O
inactive: NIH3T3 inactive [at 17.4 µM] | C33A | CAOV3 | CASKI
